Measured values reported in ChEMBL document CHEMBL1961873, “Compounds: GSK PKIS; Assays: Nanosyn kinase panel” (2012).

Key:
[1] = target: T1, Serine/threonine-protein kinase Nek9 (Homo sapiens) (UniProt Q8TD19); details: at 1 µM;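 note: each value is a mean percent inhibition of NEK9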
T1 sequence (whole entry): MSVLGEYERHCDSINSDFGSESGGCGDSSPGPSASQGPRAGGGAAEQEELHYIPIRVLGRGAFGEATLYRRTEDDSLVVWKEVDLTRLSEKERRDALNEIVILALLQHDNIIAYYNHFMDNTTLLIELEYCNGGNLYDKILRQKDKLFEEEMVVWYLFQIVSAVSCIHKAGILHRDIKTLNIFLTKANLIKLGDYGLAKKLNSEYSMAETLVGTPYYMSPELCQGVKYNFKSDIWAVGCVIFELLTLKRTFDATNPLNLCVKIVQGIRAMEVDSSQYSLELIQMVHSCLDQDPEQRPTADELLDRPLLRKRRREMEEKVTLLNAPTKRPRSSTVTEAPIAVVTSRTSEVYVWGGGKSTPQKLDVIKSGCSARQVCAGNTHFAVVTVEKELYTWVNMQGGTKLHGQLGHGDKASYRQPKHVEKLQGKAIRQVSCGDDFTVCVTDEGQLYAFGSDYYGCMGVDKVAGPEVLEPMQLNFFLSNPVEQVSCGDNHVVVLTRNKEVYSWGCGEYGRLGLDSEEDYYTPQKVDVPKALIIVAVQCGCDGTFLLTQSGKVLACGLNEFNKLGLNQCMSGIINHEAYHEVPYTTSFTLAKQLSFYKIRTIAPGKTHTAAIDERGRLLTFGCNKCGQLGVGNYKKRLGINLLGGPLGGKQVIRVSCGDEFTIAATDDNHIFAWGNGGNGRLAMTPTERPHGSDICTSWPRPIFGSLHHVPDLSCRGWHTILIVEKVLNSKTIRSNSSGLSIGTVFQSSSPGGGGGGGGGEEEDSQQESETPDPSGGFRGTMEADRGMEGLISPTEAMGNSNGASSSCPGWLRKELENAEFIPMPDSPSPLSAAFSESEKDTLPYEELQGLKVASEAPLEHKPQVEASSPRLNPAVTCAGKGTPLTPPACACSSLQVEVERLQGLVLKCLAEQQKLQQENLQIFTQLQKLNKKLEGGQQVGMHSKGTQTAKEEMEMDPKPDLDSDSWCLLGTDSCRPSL

[2] = target: Serine/threonine-protein kinase PLK1 (Homo sapiens) (UniProt P53350); details: at 0.1 µM
[3] = target: Serine/threonine-protein kinase PLK1 (Homo sapiens) (UniProt P53350); details: at 1 µM
[4] = target: T2, Dual specificity protein kinase TTK (Homo sapiens) (UniProt P33981); details: at 0.1 µM
T2 sequence (whole entry): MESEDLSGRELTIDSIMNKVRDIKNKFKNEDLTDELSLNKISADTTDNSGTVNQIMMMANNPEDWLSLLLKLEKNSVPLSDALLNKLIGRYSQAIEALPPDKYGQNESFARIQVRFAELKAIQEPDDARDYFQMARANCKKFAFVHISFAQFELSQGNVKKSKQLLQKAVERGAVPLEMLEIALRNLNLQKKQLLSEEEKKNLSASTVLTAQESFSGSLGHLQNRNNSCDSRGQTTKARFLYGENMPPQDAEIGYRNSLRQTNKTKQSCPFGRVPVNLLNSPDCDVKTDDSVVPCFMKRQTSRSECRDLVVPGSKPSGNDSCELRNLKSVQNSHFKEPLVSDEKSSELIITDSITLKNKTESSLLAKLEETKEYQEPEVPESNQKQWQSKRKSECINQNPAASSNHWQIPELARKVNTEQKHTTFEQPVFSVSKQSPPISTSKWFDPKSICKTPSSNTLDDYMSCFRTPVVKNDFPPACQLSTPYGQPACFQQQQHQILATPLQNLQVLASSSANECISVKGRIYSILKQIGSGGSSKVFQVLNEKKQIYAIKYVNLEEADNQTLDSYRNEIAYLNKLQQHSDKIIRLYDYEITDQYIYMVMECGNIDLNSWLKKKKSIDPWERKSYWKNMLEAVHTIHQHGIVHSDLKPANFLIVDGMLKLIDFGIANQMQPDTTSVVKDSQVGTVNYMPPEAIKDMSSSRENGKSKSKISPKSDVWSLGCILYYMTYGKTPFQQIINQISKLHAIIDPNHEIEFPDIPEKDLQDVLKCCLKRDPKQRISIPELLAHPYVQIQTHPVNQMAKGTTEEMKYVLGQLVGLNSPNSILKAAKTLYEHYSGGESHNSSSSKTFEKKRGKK

[5] = test system: T3, Receptor-type tyrosine-protein kinase FLT3 (Homo sapiens), P36888 [D835Y]; details: at 1 µM
T3 sequence (whole entry): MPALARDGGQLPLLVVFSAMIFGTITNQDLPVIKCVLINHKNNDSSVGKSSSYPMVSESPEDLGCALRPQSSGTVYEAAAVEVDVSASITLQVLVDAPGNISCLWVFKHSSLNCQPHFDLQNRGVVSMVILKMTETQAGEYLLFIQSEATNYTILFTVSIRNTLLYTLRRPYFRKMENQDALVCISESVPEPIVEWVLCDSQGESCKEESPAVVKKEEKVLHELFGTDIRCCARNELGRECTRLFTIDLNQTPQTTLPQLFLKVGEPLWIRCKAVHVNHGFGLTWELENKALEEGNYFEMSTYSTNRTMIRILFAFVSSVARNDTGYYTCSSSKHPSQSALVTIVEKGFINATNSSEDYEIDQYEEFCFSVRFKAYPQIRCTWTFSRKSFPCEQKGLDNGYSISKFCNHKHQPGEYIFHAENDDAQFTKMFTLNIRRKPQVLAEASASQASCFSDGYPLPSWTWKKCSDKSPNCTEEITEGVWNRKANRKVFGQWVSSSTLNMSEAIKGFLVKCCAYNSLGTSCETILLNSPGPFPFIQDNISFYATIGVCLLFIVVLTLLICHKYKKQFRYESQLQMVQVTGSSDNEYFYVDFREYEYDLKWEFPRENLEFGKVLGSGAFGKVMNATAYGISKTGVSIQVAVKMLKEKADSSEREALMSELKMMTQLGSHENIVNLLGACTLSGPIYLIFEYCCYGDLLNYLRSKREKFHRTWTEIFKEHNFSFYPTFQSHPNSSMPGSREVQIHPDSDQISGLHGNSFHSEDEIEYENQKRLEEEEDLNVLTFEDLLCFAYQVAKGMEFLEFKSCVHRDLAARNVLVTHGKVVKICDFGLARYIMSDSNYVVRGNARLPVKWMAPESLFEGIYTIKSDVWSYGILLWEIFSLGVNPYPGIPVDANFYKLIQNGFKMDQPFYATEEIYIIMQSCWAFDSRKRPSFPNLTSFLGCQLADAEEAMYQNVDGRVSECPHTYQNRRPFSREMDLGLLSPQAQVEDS

[6] = target: Vascular endothelial growth factor receptor 3 (Homo sapiens) (UniProt P35916); details: at 0.1 µM
[7] = target: Vascular endothelial growth factor receptor 3 (Homo sapiens) (UniProt P35916); details: at 1 µM
[8] = target: Macrophage colony-stimulating factor 1 receptor (Homo sapiens) (UniProt P07333); details: at 0.1 µM
[9] = target: Macrophage colony-stimulating factor 1 receptor (Homo sapiens) (UniProt P07333); details: at 1 µM
[10] = target: Tyrosine-protein kinase Fyn (Homo sapiens) (UniProt P06241); details: at 0.1 µM
[11] = target: Tyrosine-protein kinase Fyn (Homo sapiens) (UniProt P06241); details: at 1 µM
[12] = target: Tyrosine-protein kinase HCK (Homo sapiens) (UniProt P08631); details: at 0.1 µM
[13] = target: Tyrosine-protein kinase HCK (Homo sapiens) (UniProt P08631); details: at 1 µM
[14] = target: Insulin-like growth factor 1 receptor (Homo sapiens) (UniProt P08069); details: at 1 µM
[15] = target: Insulin receptor (Homo sapiens) (UniProt P06213); details: at 0.1 µM
[16] = target: Insulin receptor (Homo sapiens) (UniProt P06213); details: at 1 µM
[17] = target: Insulin receptor-related protein (Homo sapiens) (UniProt P14616); details: at 0.1 µM
[18] = target: Insulin receptor-related protein (Homo sapiens) (UniProt P14616); details: at 1 µM
[19] = target: T4, Tyrosine-protein kinase ITK/TSK (Homo sapiens) (UniProt Q08881); details: at 0.1 µM;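 note: mean percent inhibition of ITK from the GSK PKIS screen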
T4 sequence (whole entry): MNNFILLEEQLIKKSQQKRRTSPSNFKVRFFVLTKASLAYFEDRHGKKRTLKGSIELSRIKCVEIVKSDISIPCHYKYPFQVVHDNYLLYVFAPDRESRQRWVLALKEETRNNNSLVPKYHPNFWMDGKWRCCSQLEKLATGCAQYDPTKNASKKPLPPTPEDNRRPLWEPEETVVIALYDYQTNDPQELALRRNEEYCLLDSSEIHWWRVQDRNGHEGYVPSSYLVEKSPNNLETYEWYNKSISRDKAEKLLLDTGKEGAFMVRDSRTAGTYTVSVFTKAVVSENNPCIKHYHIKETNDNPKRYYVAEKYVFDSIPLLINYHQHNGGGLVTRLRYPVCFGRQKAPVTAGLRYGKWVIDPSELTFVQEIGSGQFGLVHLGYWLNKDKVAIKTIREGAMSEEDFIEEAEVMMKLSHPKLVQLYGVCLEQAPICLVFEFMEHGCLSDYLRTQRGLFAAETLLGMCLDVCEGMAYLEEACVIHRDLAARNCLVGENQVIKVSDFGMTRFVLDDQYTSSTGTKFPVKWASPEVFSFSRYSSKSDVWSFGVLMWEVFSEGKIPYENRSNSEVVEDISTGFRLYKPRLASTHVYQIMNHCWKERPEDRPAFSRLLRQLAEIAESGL

[20] = target: Insulin-like growth factor 1 receptor (Homo sapiens) (UniProt P08069); details: at 0.1 µM

Sequence of Tyrosine-protein kinase HCK (Homo sapiens) (P08631 2-526 limits assumed): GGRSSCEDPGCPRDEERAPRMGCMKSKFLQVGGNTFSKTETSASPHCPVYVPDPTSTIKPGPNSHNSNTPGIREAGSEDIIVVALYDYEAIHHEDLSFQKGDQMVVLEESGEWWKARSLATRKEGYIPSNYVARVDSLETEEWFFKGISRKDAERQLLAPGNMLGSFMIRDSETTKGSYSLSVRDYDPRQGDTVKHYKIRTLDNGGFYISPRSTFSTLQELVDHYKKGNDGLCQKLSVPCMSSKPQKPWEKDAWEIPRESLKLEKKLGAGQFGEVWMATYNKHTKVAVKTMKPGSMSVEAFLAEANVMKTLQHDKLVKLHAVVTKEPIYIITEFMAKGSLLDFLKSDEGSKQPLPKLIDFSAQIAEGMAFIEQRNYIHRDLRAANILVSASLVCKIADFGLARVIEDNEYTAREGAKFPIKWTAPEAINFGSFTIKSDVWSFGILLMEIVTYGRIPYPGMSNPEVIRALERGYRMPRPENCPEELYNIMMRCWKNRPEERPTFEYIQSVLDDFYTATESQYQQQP
Sequence of Tyrosine-protein kinase Fyn (Homo sapiens) (P06241 2-537 limits assumed): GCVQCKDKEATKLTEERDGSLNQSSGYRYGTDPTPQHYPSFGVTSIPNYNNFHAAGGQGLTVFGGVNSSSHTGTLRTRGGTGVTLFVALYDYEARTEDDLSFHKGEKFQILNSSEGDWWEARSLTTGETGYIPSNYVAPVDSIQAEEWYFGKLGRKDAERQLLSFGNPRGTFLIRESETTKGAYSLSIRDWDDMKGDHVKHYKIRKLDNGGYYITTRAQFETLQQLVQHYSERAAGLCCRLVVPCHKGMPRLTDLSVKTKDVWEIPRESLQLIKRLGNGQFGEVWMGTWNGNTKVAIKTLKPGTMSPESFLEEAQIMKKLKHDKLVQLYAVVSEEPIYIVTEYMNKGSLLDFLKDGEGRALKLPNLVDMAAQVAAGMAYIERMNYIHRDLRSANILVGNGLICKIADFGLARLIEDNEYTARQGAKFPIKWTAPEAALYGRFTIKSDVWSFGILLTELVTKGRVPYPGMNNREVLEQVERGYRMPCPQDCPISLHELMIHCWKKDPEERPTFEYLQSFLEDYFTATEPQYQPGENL
Sequence of Insulin receptor (Homo sapiens) (P06213 28-758 limits assumed): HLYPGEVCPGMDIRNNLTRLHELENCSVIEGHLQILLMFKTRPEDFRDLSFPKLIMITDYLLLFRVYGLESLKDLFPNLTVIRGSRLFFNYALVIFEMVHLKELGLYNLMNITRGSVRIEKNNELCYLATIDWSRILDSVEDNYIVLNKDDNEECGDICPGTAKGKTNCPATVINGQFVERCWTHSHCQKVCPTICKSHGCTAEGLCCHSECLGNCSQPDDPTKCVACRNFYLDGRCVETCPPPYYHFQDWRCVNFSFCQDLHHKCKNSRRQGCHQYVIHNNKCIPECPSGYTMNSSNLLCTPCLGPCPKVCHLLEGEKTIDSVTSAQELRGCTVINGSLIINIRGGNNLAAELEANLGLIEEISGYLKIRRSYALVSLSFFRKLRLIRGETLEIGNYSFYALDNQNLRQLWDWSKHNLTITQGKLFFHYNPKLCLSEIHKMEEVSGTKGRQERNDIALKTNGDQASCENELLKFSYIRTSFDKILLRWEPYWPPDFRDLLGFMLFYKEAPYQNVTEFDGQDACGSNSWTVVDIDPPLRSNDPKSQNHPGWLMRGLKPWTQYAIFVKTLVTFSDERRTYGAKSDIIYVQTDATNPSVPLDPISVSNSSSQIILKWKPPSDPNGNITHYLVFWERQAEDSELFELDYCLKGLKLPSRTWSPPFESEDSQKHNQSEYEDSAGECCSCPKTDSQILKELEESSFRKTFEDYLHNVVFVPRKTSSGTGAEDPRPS
Sequence of Insulin receptor (Homo sapiens) (P06213 763-1382 limits assumed): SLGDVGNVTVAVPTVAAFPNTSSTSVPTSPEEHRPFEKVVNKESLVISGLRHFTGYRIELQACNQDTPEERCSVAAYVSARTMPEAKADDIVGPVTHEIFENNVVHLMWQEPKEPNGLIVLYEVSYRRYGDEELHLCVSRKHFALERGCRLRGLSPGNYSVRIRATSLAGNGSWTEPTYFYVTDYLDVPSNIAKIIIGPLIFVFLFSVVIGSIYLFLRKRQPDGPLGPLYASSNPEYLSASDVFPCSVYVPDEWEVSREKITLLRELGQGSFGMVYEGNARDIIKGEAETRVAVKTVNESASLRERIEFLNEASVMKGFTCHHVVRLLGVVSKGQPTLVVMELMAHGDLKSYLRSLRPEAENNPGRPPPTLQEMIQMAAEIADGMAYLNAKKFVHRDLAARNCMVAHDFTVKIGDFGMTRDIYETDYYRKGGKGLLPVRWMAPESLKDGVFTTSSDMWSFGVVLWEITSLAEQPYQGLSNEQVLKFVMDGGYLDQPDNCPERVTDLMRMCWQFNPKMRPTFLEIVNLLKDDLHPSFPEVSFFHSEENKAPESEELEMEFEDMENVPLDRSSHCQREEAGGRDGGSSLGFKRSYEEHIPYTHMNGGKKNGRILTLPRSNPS
Sequence of Vascular endothelial growth factor receptor 3 (Homo sapiens) (P35916 whole entry): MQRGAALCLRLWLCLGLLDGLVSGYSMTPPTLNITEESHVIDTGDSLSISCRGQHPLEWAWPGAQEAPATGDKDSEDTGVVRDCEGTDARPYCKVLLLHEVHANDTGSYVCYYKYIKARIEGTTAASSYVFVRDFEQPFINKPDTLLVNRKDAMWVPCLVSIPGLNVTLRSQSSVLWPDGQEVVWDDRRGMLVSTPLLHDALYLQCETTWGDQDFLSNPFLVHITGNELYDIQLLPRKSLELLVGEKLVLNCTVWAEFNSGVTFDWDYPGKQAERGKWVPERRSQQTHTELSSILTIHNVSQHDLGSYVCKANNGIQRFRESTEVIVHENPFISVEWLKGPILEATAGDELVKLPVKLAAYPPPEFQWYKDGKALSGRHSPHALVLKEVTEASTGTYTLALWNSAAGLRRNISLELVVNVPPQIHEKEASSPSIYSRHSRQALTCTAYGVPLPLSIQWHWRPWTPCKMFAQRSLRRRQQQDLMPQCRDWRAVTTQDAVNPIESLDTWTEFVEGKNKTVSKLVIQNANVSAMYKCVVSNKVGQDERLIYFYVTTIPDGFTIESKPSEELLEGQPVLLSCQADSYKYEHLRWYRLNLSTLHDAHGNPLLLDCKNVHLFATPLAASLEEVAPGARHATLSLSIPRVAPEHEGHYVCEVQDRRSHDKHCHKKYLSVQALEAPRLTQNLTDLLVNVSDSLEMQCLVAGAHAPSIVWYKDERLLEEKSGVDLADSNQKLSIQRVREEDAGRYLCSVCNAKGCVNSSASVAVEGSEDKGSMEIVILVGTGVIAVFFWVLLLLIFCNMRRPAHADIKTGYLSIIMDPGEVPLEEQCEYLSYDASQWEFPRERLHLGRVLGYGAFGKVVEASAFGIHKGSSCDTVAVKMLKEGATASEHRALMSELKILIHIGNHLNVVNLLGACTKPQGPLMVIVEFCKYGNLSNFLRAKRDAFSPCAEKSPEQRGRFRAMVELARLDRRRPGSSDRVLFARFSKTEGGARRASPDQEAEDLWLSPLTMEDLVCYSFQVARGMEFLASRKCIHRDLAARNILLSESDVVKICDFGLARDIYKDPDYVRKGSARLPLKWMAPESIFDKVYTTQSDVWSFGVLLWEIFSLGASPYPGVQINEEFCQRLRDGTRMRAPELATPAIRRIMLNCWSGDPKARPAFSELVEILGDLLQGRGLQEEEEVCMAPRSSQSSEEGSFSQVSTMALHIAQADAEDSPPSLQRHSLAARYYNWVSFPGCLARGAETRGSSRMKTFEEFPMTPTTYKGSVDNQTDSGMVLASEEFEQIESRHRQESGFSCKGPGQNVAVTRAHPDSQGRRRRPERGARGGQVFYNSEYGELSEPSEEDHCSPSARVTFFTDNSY
Sequence of Serine/threonine-protein kinase PLK1 (Homo sapiens) (P53350 whole entry): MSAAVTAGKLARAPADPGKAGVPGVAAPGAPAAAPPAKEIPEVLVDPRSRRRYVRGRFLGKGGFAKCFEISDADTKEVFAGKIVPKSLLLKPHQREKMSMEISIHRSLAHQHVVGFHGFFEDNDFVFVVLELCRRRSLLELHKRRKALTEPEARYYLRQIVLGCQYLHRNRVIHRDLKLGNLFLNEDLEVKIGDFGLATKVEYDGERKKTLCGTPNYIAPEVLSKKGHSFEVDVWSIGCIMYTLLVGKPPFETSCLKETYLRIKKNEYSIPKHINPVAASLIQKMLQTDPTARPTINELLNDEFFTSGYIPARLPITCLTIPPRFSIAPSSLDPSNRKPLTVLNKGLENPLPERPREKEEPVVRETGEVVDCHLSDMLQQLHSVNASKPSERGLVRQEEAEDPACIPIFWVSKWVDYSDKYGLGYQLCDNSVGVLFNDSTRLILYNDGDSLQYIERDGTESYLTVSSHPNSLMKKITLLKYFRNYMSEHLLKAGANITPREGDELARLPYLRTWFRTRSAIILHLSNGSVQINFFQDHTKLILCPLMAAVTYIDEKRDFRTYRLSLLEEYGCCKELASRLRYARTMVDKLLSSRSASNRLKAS

Row | SMILES | inhibition [1] [%] | inhibition [2] [%] | inhibition [3] [%] | inhibition [4] [%] | inhibition [5] [%] | inhibition [6] [%] | inhibition [7] [%] | inhibition [8] [%] | inhibition [9] [%] | inhibition [10] [%] | inhibition [11] [%] | inhibition [12] [%] | inhibition [13] [%] | inhibition [14] [%] | inhibition [15] [%] | inhibition [16] [%] | inhibition [17] [%] | inhibition [18] [%] | inhibition [19] [%] | inhibition [20] [%]
1 | Fc1ccc(-c2ncn(C3CCNCC3)c2-c2ccnc(Oc3ccc(F)c(F)c3)n2)cc1 | 6.01 | 3.45 | 2.6 | 10.3 | -6.12 | -4.95 | -7.54 | 1.11 | 7.56 | -4.18 | -4.44 | 5.11 | 4.68 | -4.9 | -2.06 | 0.24 | 3.04 | 2.75 | -3.95 | –
2 | CN(c1ccc(NC(=O)Nc2c(Cl)cccc2Cl)cc1)c1ccnc(Nc2cccc(CS(C)(=O)=O)c2)n1 | -6.03 | 0.57 | 0.37 | 3.9 | 28.8 | 23 | 41.7 | 92.1 | 96.2 | 2.74 | 12.4 | 22.5 | 48.9 | 4.63 | 1.49 | 3.45 | 2.73 | 4.71 | 54.1 | 5.47
3 | NS(=O)(=O)c1ccc(N/N=C2\C(=O)Nc3ccc(-c4cnco4)cc32)cc1 | 7.27 | 3.71 | 3.38 | 15.1 | 73.1 | -4.32 | 25.8 | 4.76 | 27.8 | -0.9 | 7.81 | 5.08 | 23.3 | -2.26 | 1.72 | 7.36 | -1.08 | 0.6 | -3.91 | –
4 | COc1cccc(-n2cnc3c(N/N=C/c4ccncc4)ncnc32)c1 | 5.21 | -1.9 | -0.54 | 0.25 | 9.6 | – | -4.88 | 4.43 | 24.9 | -0.06 | 25.6 | 0.9 | 16.3 | -8.19 | -2.78 | -4.12 | 1 | 0.57 | -2.76 | –
5 | CCc1nccc2c1nc(-c1nonc1N)n2CC | 2.52 | 0.58 | 1.55 | 3.28 | -1.94 | -0.59 | 3.19 | -0.59 | 1.95 | 2.96 | 0.11 | 11.6 | 16.3 | 2.4 | 0.64 | 0.74 | -0.83 | -1.07 | 0.88 | -0.66
6 | Cc1nnc(-c2ccc(C)c(-c3ccc(C(=O)NCc4ccc(Cl)cc4)cc3)c2)o1 | 11.6 | 3.2 | 4.52 | 11.7 | -0.11 | -5.22 | – | 2.43 | 0.83 | -2.42 | -1.62 | 4.39 | 5.02 | -3.35 | 5.65 | 6.19 | 1.93 | 1.98 | -2.09 | -3.42
7 | COc1cc(Nc2ncc3c(C)nc(-c4cccc(Oc5ccccc5)c4)n3n2)cc(OC)c1OC | 81.4 | – | – | 3.03 | 20.2 | -1.15 | 0.93 | 1.83 | 22.3 | 1.2 | 8.45 | 3.59 | 5.25 | 5.13 | 5.22 | 8.16 | 2.99 | 3.66 | 0.96 | 3.82
